Here are results for nine compounds from PubChem BioAssay (Tox21).

Results filed as inconclusive are left out. Values without a mark were called inactive. Active and inactive are the calls of the source. Unless noted, calls follow the shape of the dose curve; as a rule, active = well fitted curve in the direction sought with a large enough effect in the repeat runs; inconclusive = weak or mixed curves; inactive = no such curve, though single readings can be large; an effect the other way counts as inactive or inconclusive.

A short description of assay [1]: qHTS assay to identify aromatase inhibitors - cell viability counter screen (AID 743084).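 Also: cells stimulated with testosterone during compound exposure; nearly all actives have a fitted effect of over 55% in size.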 On the technique in general: Quantitative high-throughput screening tests each substance at several concentrations.
The target in assay [2] is Aryl hydrocarbon receptor (Homo sapiens) (UniProt P35869). In words: qHTS assay to identify small molecule that activate the aryl hydrocarbon receptor (AhR) signaling pathway (AID 743085).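 Also: HG2L7.5c1 human HepG2 liver cells with stably integrated DRE-driven firefly reporter; series mostly up to about 70 µM; nearly all actives have a fitted effect of over 15% in size.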 In a few lines: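 HepG2 cells (HG2L7.5c1) stably carrying a firefly luciferase reporter driven by 20 dioxin responsive elements were exposed to compound for 24 h at 37C after a 5 h settling period; luminescence rise (ONE-Glo) indicated activation.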
Sequence of Aryl hydrocarbon receptor (Homo sapiens) (P35869 whole entry, looked up): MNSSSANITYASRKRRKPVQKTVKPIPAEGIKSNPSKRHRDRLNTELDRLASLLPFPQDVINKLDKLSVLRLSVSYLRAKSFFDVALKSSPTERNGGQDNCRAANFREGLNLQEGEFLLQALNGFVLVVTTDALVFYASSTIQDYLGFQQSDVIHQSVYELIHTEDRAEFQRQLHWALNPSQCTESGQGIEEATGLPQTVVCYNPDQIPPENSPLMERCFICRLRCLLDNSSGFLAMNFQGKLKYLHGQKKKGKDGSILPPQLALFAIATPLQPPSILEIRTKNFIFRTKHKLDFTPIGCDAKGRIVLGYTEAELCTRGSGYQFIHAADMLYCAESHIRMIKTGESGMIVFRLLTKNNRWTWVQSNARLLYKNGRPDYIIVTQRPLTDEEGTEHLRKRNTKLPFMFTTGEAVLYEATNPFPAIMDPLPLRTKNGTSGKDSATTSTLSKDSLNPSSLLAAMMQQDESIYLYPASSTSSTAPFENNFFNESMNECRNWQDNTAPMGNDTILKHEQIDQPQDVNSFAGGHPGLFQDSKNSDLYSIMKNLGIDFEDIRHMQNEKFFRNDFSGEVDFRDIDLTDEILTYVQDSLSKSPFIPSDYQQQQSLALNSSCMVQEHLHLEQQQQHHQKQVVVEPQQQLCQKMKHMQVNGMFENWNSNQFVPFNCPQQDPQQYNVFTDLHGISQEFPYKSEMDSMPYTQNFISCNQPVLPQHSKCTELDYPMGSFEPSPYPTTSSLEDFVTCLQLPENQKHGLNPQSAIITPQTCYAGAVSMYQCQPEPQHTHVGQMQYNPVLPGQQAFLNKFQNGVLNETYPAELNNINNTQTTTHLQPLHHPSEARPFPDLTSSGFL

Assay [3] can be described thus: qHTS assay to identify small molecule that activate the aryl hydrocarbon receptor (AhR) signaling pathway - cell viability counter screen (AID 743086).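 Also: HepG2 liver cells carrying the AhR DRE luciferase reporter; series mostly up to about 70 µM; nearly all actives have a fitted effect of over 45% in size.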 In a few lines:
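HepG2-AhR-luc (HG2L7.5c1) cells, 4000/well, were preincubated 5 h at 37C, exposed to compound in qHTS format for 24 hr at 37C, then given CellTiter-Fluor for 30 min; viability was read as fluorescence in the reporter wells.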

Assay [4] addresses Peroxisome proliferator-activated receptor gamma (Homo sapiens) (UniProt P37231). In words: qHTS assay to identify small molecule agonists of the peroxisome proliferator-activated receptor gamma (PPARg) signaling pathway (AID 743094; active = well fitted activation curve with a large enough effect in the signal ratio in the repeat runs, not every such curve was filed as active; the % refers to the signal ratio). In a few lines: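 Following 5 h plating at 37C, PPARg-bla HEK293H cells receive compound or DMSO for 17 h; fluorescence intensity is recorded after LiveBLAzer B/G loading for 1 h at room temperature.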

Assay [5] has the same target. In words: qHTS assay to identify small molecule antagonists of the peroxisome proliferator-activated receptor gamma (PPARg) signaling pathway (AID 743191; calls by dose curve; also: series mostly up to about 63 µM; nearly all actives have a fitted effect of over 30% in size). In a few lines: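 GeneBLAzer PPARg UAS-bla HEK293H cells carrying a UAS-driven beta-lactamase reporter were plated at 3000 cells/well, preincubated 5 h at 37C, then given compound for 17 h at 37C; LiveBLAzer B/G FRET substrate was read after 1 h at room temperature.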

The nature of assay [6]: qHTS assay for small molecule agonists of the antioxidant response element (ARE) signaling pathway - cell viability counter screen (AID 743203; calls by dose curve; also: nearly all actives have a fitted effect of over 55% in size). Put shortly: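 Compounds in DMSO were pinned onto ARE-bla HepG2 cells plated 5 hrs earlier at 2,000 cells/well. Sixteen hours later at 37C/5% CO2, CellTiter-Glo was added and luminescence measured after 30 min at room temperature.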

The nature of assay [7]: qHTS assay for small molecule activators of the heat shock response signaling pathway - cell viability counter screen (AID 743209). Also: nearly all actives have a fitted effect of over 50% in size. Put shortly: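 Counter screen for cytotoxicity in HeLa HSE-bla reporter cells. Treatment was 5 h at 37 C; viability was detected by luminescent ATP assay (CellTiter-Glo) in the same wells as the beta-lactamase read.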
Assay [8] in a line: qHTS assay for small molecule activators of the heat shock response signaling pathway (AID 743210; active = well fitted activation curve with a large enough effect in the signal ratio in the repeat runs, with a control signal flat, not every such curve was filed as active; the % refers to the signal ratio;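 also: HeLa cells with beta-lactamase reporter driven by heat shock elements; series mostly up to about 63 µM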). Put shortly: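 Reporter gene assay: HeLa cells stably bearing an HSE-bla construct, compound treatment 5 h at 37 C, LiveBLAzer substrate 2.5 h at RT, fluorescence intensity.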
A short description of assay [9]: qHTS assay to identify small molecule agonists of the peroxisome proliferator-activated receptor delta (PPARd) signaling pathway - cell viability counter screen (AID 743211). Also: nearly all actives have a fitted effect of over 55% in size. Put shortly: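 PPARd-bla HEK293H cells (UAS-beta-lactamase reporter) were treated with compounds for 17 h at 37 C. Viability was then read in the same wells by CellTiter-Glo luminescence after 30 min at room temperature.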

Assay [10] is described as follows: qHTS assay to identify small molecule antagonists of the peroxisome proliferator-activated receptor delta (PPARd) signaling pathway - cell viability counter screen (AID 743213). Also: nearly all actives have a fitted effect of over 50% in size. Also: potency is read from the fitted curve at half-maximal effect. Put shortly: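 Luminescence from CellTiter-Glo, added after the bla read and incubated 30 min at room temperature, gives viability of HEK293H PPARd-bla cells exposed to compounds for 17 h at 37 C with 300 nM L165041.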

The target in assay [11] is Bile acid receptor (Homo sapiens) (UniProt Q96RI1). The experiment in a line: qHTS assay to identify small molecule antagonists of the farnesoid-X-receptor (FXR) signaling pathway (AID 743217; active = well fitted inhibition curve with a large enough effect in the signal ratio in the repeat runs, not every such curve was filed as active; the % refers to the signal ratio). In a few lines: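 In this cell-based antagonist screen, inhibition of CDCA-driven (50 uM final) UAS-beta-lactamase expression in HEK 293T cells was measured by FRET fluorescence following 16 h compound exposure at 37 °C.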
Sequence of Bile acid receptor (Homo sapiens) (Q96RI1 whole entry, looked up): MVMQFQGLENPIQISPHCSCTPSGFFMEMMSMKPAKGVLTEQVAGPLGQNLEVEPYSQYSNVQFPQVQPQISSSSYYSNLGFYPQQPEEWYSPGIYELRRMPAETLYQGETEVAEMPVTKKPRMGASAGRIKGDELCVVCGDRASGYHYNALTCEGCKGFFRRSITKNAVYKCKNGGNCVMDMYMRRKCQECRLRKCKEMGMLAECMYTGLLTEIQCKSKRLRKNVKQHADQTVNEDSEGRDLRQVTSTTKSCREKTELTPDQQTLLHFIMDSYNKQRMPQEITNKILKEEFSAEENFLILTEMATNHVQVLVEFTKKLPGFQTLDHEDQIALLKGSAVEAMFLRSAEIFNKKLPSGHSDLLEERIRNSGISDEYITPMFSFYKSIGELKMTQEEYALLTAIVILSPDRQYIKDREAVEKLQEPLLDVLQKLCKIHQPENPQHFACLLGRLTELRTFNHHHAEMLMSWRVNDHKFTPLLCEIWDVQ

Assay [12] has the same target. In words: qHTS assay to identify small molecule agonists of the farnesoid-X-receptor (FXR) signaling pathway (AID 743220; active = well fitted activation curve with a large enough effect in the signal ratio in the repeat runs, not every such curve was filed as active; the % refers to the signal ratio). Put shortly: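 Beta-lactamase reporter under UAS control in GeneBLAzer FXR HEK 293T cells (5000/well) measured with LiveBLAzer FRET substrate after 2 h at room temperature. Compound exposure lasted 16 h at 37C.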
Assay [13] has as its target Vitamin D3 receptor (Homo sapiens) (UniProt P11473). In words: qHTS assay to identify small molecule agonists of the vitamin D receptor (VDR) signaling pathway (AID 743222; calls by dose curve). In a few lines:
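VDR-bla cells were seeded, left 4 h, treated with compounds in DMSO for 16 h, incubated 2 h at RT with B/G FRET substrate, and read for fluorescence.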

The target is the same in assay [14]. The experiment in a line: qHTS assay to identify small molecule antagonists of the vitamin D receptor (VDR) signaling pathway (AID 743223; active = well fitted inhibition curve with a large enough effect in the signal ratio in the repeat runs, not every such curve was filed as active; the % refers to the signal ratio). In a few lines: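 VDR-bla cells were plated, incubated 4 h at 37C, then given compound and 1alpha,25-dihydroxyvitamin D3 (3 nM final). After 16 h at 37C, LiveBLAzer B/G FRET substrate was added for 2 h at room temperature and fluorescence read.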

A short description of assay [15]: qHTS assay to identify small molecule antagonists of the peroxisome proliferator-activated receptor gamma (PPARg) signaling pathway - cell viability counter screen (AID 743194). Also: nearly all actives have a fitted effect of over 55% in size. Put shortly: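 PPARg-UAS-bla HEK293H cells were plated, rested 5 h at 37 C, then treated with compounds plus rosiglitazone (50 nM final) for 17 h at 37 C; viability was then read by CellTiter-Glo luminescence after 30 min at room temperature.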

Assay [16] can be described thus: qHTS assay for small molecule agonists of the antioxidant response element (ARE) signaling pathway (AID 743202; active = well fitted activation curve with a large enough effect in the signal ratio in the repeat runs, not every such curve was filed as active; the % refers to the signal ratio). Put shortly: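 Compounds delivered in DMSO to ARE-bla HepG2 cells (2,000 cells/well, pre-incubated 5 h) and left 16 h at 37 C. LiveBLAzer B/G FRET substrate then added for 2 h at RT before fluorescence reading.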
The target in assay [17] is Peroxisome proliferator-activated receptor delta (Homo sapiens) (UniProt Q03181). In words: qHTS assay to identify small molecule agonists of the peroxisome proliferator-activated receptor delta (PPARd) signaling pathway (AID 743212; calls by dose curve). Put shortly:
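A PPARd-bla HEK293H line with beta-lactamase under an Upstream Activator Sequence is treated with compounds at 37 C. Substrate loading for 2 h at room temperature precedes the fluorescence measurement.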

Assay [18] has the same target. In words: qHTS assay to identify small molecule antagonists of the peroxisome proliferator-activated receptor delta (PPARd) signaling pathway (AID 743215; active = well fitted inhibition curve with a large enough effect in the signal ratio in the repeat runs, not every such curve was filed as active; the % refers to the signal ratio;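 also: cells stimulated with agonist L165041 at 300 nM final during compound exposure; series mostly up to about 62 µM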). Put shortly: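 With L165041 present at 300 nM final, compounds were incubated 17 h at 37 C on PPARd UAS-bla HEK293H cells. A FRET-based beta-lactamase substrate was then applied for 2 h at room temperature and fluorescence intensity recorded.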

Assay [19] in a line: qHTS assay to identify small molecule agonists of the farnesoid-X-receptor (FXR) signaling pathway - cell viability counter screen (AID 743218). Also: nearly all actives have a fitted effect of over 45% in size. In a few lines: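 After 16 h at 37 C with test compounds, FXR-bla HEK 293T cells were given LiveBLAzer B/G substrate for 2 h at RT and then CellTiter-Glo; luminescence was taken after 30 min.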
A short description of assay [20]: qHTS assay to identify small molecule antagonists of the farnesoid-X-receptor (FXR) signaling pathway - cell viability counter screen (AID 743221; active = well fitted cell-killing curve with a large enough effect in the repeat runs, not every such curve was filed as active; also: nearly all actives have a fitted effect of over 50% in size). In a few lines: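 FXR-UAS-bla HEK 293T cells were treated with test compounds plus chenodeoxycholic acid (50 uM final) for 16 h at 37 C. Cell viability in the same wells was then read as CellTiter-Glo luminescence after 30 min at room temperature.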

Sequence of Peroxisome proliferator-activated receptor delta (Homo sapiens) (Q03181 whole entry, looked up): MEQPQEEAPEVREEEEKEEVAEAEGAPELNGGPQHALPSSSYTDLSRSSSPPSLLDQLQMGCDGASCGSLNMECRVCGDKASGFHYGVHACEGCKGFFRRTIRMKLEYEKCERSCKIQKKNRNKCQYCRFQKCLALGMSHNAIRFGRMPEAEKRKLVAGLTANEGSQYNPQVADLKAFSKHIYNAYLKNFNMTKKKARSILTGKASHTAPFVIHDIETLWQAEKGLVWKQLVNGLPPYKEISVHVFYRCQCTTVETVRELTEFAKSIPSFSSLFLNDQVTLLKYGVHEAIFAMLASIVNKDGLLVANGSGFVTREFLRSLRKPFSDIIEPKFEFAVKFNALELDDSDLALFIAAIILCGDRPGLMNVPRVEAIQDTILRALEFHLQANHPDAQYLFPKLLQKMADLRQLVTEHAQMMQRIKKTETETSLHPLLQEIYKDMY
Sequence of Peroxisome proliferator-activated receptor gamma (Homo sapiens) (P37231 whole entry, looked up): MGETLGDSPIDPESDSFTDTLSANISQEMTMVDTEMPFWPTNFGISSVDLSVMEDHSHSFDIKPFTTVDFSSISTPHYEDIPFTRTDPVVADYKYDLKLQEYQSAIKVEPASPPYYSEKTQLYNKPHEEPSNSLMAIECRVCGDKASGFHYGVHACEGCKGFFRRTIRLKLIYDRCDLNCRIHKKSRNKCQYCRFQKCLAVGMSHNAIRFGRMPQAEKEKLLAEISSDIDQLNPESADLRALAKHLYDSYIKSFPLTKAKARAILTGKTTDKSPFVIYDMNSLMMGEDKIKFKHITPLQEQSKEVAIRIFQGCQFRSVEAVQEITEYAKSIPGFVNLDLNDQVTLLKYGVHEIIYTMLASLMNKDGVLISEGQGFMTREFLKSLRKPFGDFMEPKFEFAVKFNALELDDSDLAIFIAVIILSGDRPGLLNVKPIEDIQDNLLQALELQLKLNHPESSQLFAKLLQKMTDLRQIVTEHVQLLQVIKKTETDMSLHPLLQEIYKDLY
Sequence of Vitamin D3 receptor (Homo sapiens) (P11473 whole entry, looked up): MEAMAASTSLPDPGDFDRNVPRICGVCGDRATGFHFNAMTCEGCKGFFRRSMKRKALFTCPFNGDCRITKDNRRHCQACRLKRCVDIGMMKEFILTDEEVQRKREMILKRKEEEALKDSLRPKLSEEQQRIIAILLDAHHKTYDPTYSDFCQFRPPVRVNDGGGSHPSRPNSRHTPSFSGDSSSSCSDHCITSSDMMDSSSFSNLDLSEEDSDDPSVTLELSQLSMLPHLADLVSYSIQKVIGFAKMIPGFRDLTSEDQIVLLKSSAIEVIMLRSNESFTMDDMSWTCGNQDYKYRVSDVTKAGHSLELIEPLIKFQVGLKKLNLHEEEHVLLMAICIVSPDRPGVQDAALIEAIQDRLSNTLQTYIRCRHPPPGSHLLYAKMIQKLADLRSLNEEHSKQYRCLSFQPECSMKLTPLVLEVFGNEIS

As for `C=CC(=O)NC(C)(C)C`, the Potency result in assay [1], in assay [2], in assay [3], in assay [4], in assay [5] and in assay [6] was “inactive” throughout. Besides, the Potency entry in assay [9] and in assay [10] was “inactive” each time. Also, the result in [7], in [8], in assay [11], in assay [12], in [13] and in [14] was inactive.
As for `COc1cc(C)c(Cc2cnc(N)nc2N)cc1OC`, the Potency entry in [1], in assay [2], in assay [3], in assay [4], in assay [15] and in assay [16] was “inactive” throughout. The Potency entry in assay [6], in assay [9], in assay [17], in assay [10], in assay [19] and in assay [20] was “inactive” throughout. In addition, the compound was classed as inactive in assay [7], in assay [8] and in assay [18].
Take `CC(C(=O)O)c1ccc2c(c1)Cc1cccnc1O2` (stereo unspecified): the Potency result in assay [1], in [2], in assay [3], in [4], in assay [15] and in [16] was “inactive” in each case. Moreover, the Potency result in assay [6], in assay [9], in assay [17], in [10], in assay [19] and in assay [20] was “inactive” in each case. The compound was called inactive in [7], in [8], in assay [18], in assay [13] and in assay [14].
With `OCCCO`, the Potency result in assay [1], in [2], in assay [3], in assay [4], in assay [5] and in assay [6] was “inactive” each time. Besides, the Potency entry in assay [17], in assay [10] and in [19] was “inactive” in each case. Besides, the compound was classed as inactive in assay [7], in assay [8], in assay [18], in [13] and in assay [14].
Turning to `COC(=O)C(C)(C)C`, the Potency entry in assay [1], in assay [2], in [3], in assay [4], in assay [5] and in [6] was “inactive” in each case. Besides, the Potency result in assay [9], in [10], in assay [19] and in [20] was “inactive” each time. For the same compound, the result in assay [7], in assay [8], in [11], in assay [12], in [13] and in assay [14] was inactive.
Regarding `O=C(O)c1ccccc1[N+](=O)[O-]`, the Potency entry in assay [1], in assay [2], in assay [3], in [4], in assay [5] and in [6] was “inactive” each time. Besides, the Potency entry in assay [17] and in assay [10] was “inactive” in each case. Further, the compound was called inactive in assay [7], in [8], in assay [18], in [12], in assay [13] and in assay [14].
Take `CC(C)(C)c1ccc(CCC=O)cc1`: the Potency entry in [1], in assay [2], in [3], in assay [4], in assay [5] and in assay [16] was “inactive” throughout. The Potency result in assay [6], in assay [9], in [17], in [10] and in [20] was “inactive” in each case. For the same compound, the call in [7], in assay [8], in [18], in assay [11] and in assay [12] was inactive.
`CCCC1CCOC(C)S1` (stereo unspecified): the Potency result in [1], in assay [2], in [3], in [4], in assay [5] and in assay [16] was “inactive” each time. Also, the Potency entry in assay [6], in assay [9], in assay [19] and in assay [20] was “inactive” each time. The compound was called inactive in assay [7], in assay [8], in assay [13] and in [14]. Besides, the Potency in assay [10] is 4.9 µM (active).
For the compound `Nc1cccc2c(=O)[nH][nH]c(=O)c12`, the Potency entry in assay [1], in assay [2], in assay [3], in [4], in assay [5] and in assay [16] was “inactive” in each case. Besides, the Potency entry in assay [6], in assay [9], in [17], in assay [19] and in [20] was “inactive” in each case. For the same compound, the result in [8], in assay [18], in [11] and in assay [12] was inactive.
